# Results filed as inconclusive are left out. Where a call stands in place of a potency, no number is given. Calls of active or inactive are those of the source. Unless noted, the call rests on the fitted dose curve.
# What was measured:
# [1] = biological target: Peroxisome proliferator-activated receptor delta (Homo sapiens) (UniProt Q03181); assay: qHTS assay for small molecule agonists of peroxisome proliferator-activated receptor delta signaling (AID 588534)
# How it was run: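 Cell-based beta-lactamase reporter assay run in agonist mode: cells seeded and incubated 5 hrs at 37 C, compounds added and incubated 18 hrs at 37 C. CCF4 dye fluorescence read after 2 hrs at RT; EC50 and efficacy from Hill fits.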
# [2] = qHTS assay for small molecule agonists of the antioxidant response element (ARE) signaling pathway (AID 651741; active means well fitted activation curve with a large enough effect in the signal ratio; the % refers to the signal ratio; further: potency means the concentration at half of the fitted maximal effect)
# How it was run: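 HepG2 ARE-bla cells plated at 2,000 cells/well and incubated 5 h at 37 C/5% CO2 received 23 nL compound in DMSO. After 16 h at 37 C, LiveBLAzer B/G FRET substrate was applied for 2 h at room temperature and fluorescence read.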
# [3] = biological target: Peroxisome proliferator-activated receptor gamma (Homo sapiens) (UniProt P37231); assay: qHTS assay for small molecule antagonists of peroxisome proliferator-activated receptor gamma signaling (AID 588537; active means well fitted inhibition curve with a large enough effect in the signal ratio, with a control signal flat, not every such curve was filed as active; the % refers to the signal ratio;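 further: reporter cells co-stimulated with 50 nM rosiglitazone agonist during compound treatment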)
# How it was run: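 Step one: plate 3000 HEK293 UAS-bla cells per well in medium with 1% stripped serum and hold 6-6.5 h at 37 C. Step two: add compound and 50 nM agonist for 16 h. Step three: CCF4 loading, fluorescence read.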
# [4] = MultiTox-Fluor Cytotoxicity Assay - LYMP1-002 - Dead Cells (AID 960; active means well fitted curve in the direction sought with a large enough effect; an effect the other way counts as inactive or inconclusive; further: potency means the concentration at half of the fitted maximal effect; nearly all actives have a fitted effect of over 60% in size)
# How it was run: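 Human lymphoblastoid cells (LYMP1-002), 2500/well in complete medium, were exposed to compounds for 16 hr at 37 C. Dead-cell protease activity was read as bis-AAF-R110 fluorescence (Ex/Em 485/520), normalized to DMSO and 15 uM tetraoctylammonium bromide; AC50 from Hill fits.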
# [5] = biological target: Cytochrome P450 3A4 (Homo sapiens) (UniProt P08684); assay: qHTS Assay for Activators of Cytochrome P450 3A4 (AID 885; active means well fitted curve in the direction sought with a large enough effect; an effect the other way counts as inactive or inconclusive; further: nearly all actives have a fitted effect of over 65% in size)
# How it was run: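 Quantitative HTS format: compounds preincubated with 20nM human CYP3A4 and Luciferin-PPXE substrate at KM, reaction started by NADPH regeneration, stopped after 60 min, luciferase luminescence read 20 min later.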
# [6] = qHTS assay for small molecule disruptors of the mitochondrial membrane potential - 1 hr assay (AID 651754); further: potency means the concentration at half of the fitted maximal effect; nearly all actives have a fitted effect of over 35% in size
# How it was run: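 HepG2 cells, attached overnight at 37C, were exposed to compound or DMSO vehicle for 1 hr at 37C, 5% CO2, then stained with Mito-MPS dye for 30 min. Red aggregate versus green monomer fluorescence reports membrane potential.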
# [7] = qHTS assay for small molecule disruptors of the mitochondrial membrane potential - 5 hr assay (AID 651755); further: potency means the concentration at half of the fitted maximal effect; nearly all actives have a fitted effect of over 40% in size
# How it was run: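 HepG2 cells (2,000/well), attached overnight, exposed to compound 5 hr at 37C, then Mito-MPS dye 30 min. Fluorescence read for monomers (490/535 nm) and aggregates (540/590 nm).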
# [8] = qHTS assay for small molecule antagonists of peroxisome proliferator-activated receptor delta signaling (AID 588535; active means well fitted inhibition curve with a large enough effect in the signal ratio, with a control signal flat, not every such curve was filed as active; the % refers to the signal ratio;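 on max response: cells co-treated with a PPAR-delta agonist as stimulator during compound exposure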); conditions: HEK293T PPARd-UAS-bla, beta-lactamase FRET ratio, 18 h; 460 nm channel
# How it was run: (§1)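 Cells were seeded at 4000 per well in assay medium containing 2% charcoal/dextran FBS and held 5 hrs at 37 C. Compounds were then added for 18 hrs. CCF4 substrate was applied for 2 hrs at room temperature before fluorescence reading.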
# [9] = biological target: Peroxisome proliferator-activated receptor delta (Homo sapiens) (UniProt Q03181); assay: as above
# How it was run: as §1
# [10] = biological target: Vitamin D3 receptor (Homo sapiens) (UniProt P11473); assay: qHTS assay for small molecule antagonists of vitamin D receptor signaling (AID 588541);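 further: receptor activated by calcitriol during compound treatment; series mostly up to about 77 µM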
# How it was run: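 VDR-UAS-bla HEK293T cells in 2% charcoal-stripped FBS were stimulated with 1-alpha,25-dihydroxyvitamin D3 (3 nM final) plus compound for 16 h at 37 C. The beta-lactamase CCF4 readout was normalized to 50 nM agonist and DMSO, and Hill fits gave IC50.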
# [11] = biological target: Vitamin D3 receptor (Homo sapiens) (UniProt P11473); assay: qHTS assay for small molecule agonists of vitamin D receptor signaling (AID 588543)
# How it was run: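 Reporter cells (HEK293T, VDR-UAS-bla) were seeded in medium with 2% charcoal-stripped serum and incubated 5 h, then compounds in concentration series were added for 16 h at 37 °C. Stimulation was scaled between DMSO basal and 50 nM 1α,25-dihydroxyvitamin D3.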
# [12] = qHTS assay for small molecule agonists of retinoid X receptor alpha signaling (AID 588544); conditions: HEK293T RXRa-UAS-bla, beta-lactamase reporter, 18 h; 530 nm emission
# [13] = biological target: Retinoic acid receptor RXR-alpha (Homo sapiens) (UniProt P19793); assay: as above
# [14] = biological target: Thyroid hormone receptor beta (Homo sapiens) (UniProt P10828); assay: qHTS assay for small molecule agonists of thyroid hormone receptor beta signaling (AID 588545)
# How it was run: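 Compounds were tested as agonists in TR-UAS-bla-GripTite HEK 293 cells. After 18 hrs at 37 C, CCF4 substrate was added and fluorescence read after 2 hrs at room temperature.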
# [15] = qHTS assay for small molecule antagonists of retinoid X receptor alpha signaling (AID 588546; active means well fitted inhibition curve with a large enough effect in the signal ratio, with a control signal flat, not every such curve was filed as active; the % refers to the signal ratio;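 further: cells stimulated with 9-cis-retinoic acid as agonist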); conditions: HEK293T RXRa-UAS-bla, beta-lactamase ratio, antagonist mode; measured here: W530 green channel, cytotoxicity proxy
# How it was run: (§2)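 Beta-lactamase reporter inhibition, read as CCF4 fluorescence ratio (ex 405, em 460/530 nm) after 2 h at RT. HEK293T UAS-bla cells, 2500/well, were stimulated with 9-cis-RA at 500 or 100 nM final alongside test compound for 18 h at 37 C.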
# [16] = biological target: Retinoic acid receptor RXR-alpha (Homo sapiens) (UniProt P19793); assay: as above; conditions: HEK293T RXRa-UAS-bla, beta-lactamase ratio, antagonist mode
# How it was run: as §2
# [17] = qHTS assay for small molecule activators of the p53 signaling pathway (AID 651743; active means well fitted activation curve with a large enough effect in the signal ratio, not every such curve was filed as active; the % refers to the signal ratio; further: series mostly up to about 92 µM); conditions: HCT-116 p53RE-bla, beta-lactamase FRET ratio, 16 h; activation: stronger effect = higher value
# How it was run: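 HCT-116 p53RE-bla, 4,000 cells/well; 5 h settle; cpd/DMSO 16 h, 37 C; LiveBLAzer B/G 2 h RT; fluorescence intensity.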
# [18] = qHTS assay for small molecule activators of the nuclear factor-kappa B (NF-kB) signaling pathway (AID 651749; active means well fitted activation curve with a large enough effect in the signal ratio; the % refers to the signal ratio; further: series mostly up to about 77 µM); conditions: NF-kB-bla ME-180 cells, beta-lactamase FRET ratio, 16 h; activation: stronger effect = higher value
# How it was run: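 Incubation lasted 16 hr at 37C in 5% CO2 after 23 nL compound addition to ME-180 NF-kB-bla cells. Activation appears as beta-lactamase-mediated FRET loss.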
# [19] = qHTS assay for environmental chemicals that activate the Aryl hydrocarbon Receptor (AhR) signaling pathway (AID 651777; active means well fitted curve in the direction sought with a large enough effect; an effect the other way counts as inactive or inconclusive; further: nearly all actives have a fitted effect of over 15% in size; further: potency means the concentration at half of the fitted maximal effect); conditions: 1A2-DRE human hepatoma cells, luciferase, 24 h; activation: stronger effect = higher value
# How it was run: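 Luminescence read-out: One-Glo added for 30 min at RT after 24 hr compound treatment (37 C, 5% CO2) of human hepatoma cells expressing a DRE/CYP1A2 promoter–luciferase reporter; increased signal indicates AhR activation.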
# [20] = biological target: Peroxisome proliferator-activated receptor alpha (Homo sapiens) (UniProt Q07869); assay: qHTS assay for small molecule agonists of the peroxisome proliferator-activated receptor alpha (PPARalpha) signaling pathway (AID 651778; active means well fitted curve in the direction sought with a large enough effect; an effect the other way counts as inactive or inconclusive); conditions: PathHunter PPARalpha complementation, chemiluminescence, 6 h; max response: stronger effect = higher value
# How it was run: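 Enzyme-fragment complementation assay in which ligand-bound PPARalpha translocates and forms an active enzyme that generates chemiluminescence. Cells were plated overnight, exposed to compound for 6 hr at 37 C, and then given detection reagent for 60 min at room temperature.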
# [21] = qHTS assay for small molecule agonists of the antioxidant response element (ARE) signaling pathway measured by Nrf2-dependant transcriptional activity (AID 720636; active means well fitted curve in the direction sought with a large enough effect in the repeat runs; an effect the other way counts as inactive or inconclusive;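 further: HepG2 cells with an ARE-driven luciferase reporter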)
# How it was run: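 HepG2 ARE-luc reporter line, 1% dialyzed FBS; 6 hr attachment at 37 C, compound pinned in, 16 hr at 37 C/5% CO2; ONE-Glo, 30 min RT, luminescence read.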
# [22] = qHTS assay for small molecule agonists of the antioxidant response element (ARE) signaling pathway measured by Nrf2-dependant transcriptional activity - cell viability counter screen (AID 720653; active means well fitted curve in the direction sought with a large enough effect in the repeat runs; an effect the other way counts as inactive or inconclusive); conditions: ARE-bla HepG2 viability, CellTiter-Glo ATP luminescence, 16 h; max response: stronger effect = lower value
# How it was run: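 ARE-bla HepG2 cells treated with compounds for 16 h at 37C; this counter screen measures viability as intracellular ATP by CellTiter-Glo luminescence after 30 min at room temperature.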
# [23] = qHTS assay for cell viability of HEK293 cells (AID 743288; active means well fitted curve in the direction sought with a large enough effect; an effect the other way counts as inactive or inconclusive; further: nearly all actives have a fitted effect of over 50% in size); conditions: ATP luminescence (CellTiter-Glo), 18 h; max response: stronger effect = lower value
# How it was run: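 HEK293 parental, 2,000 cells/well; ≥5 h pre-incubation 37 C; pintool compound addition; 18 h, 37 C; CellTiter-Glo 30 min RT; luminescence read.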
# [24] = qHTS assay for cell viability of the p53RE-bla HCT-116 cell line (AID 743292; active means well fitted curve in the direction sought with a large enough effect; an effect the other way counts as inactive or inconclusive; further: nearly all actives have a fitted effect of over 55% in size)
# How it was run: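 Luminescent ATP quantitation (CellTiter-Glo) served as the viability read-out; reagent was added after 16 h compound exposure at 37 C and read after 30 min at room temperature. Cells: p53RE-bla HCT-116, 4,000 per well.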
# [25] = qHTS assay for small molecule activators of the human pregnane X receptor (PXR) signaling pathway (AID 720659; call rule not given here)
# [26] = biological target: Peroxisome proliferator-activated receptor gamma (Homo sapiens) (UniProt P37231); assay: qHTS assay for small molecule agonists of peroxisome proliferator-activated receptor gamma signaling (AID 588536; active means well fitted curve in the direction sought with a large enough effect in the signal ratio, with a control signal flat, not every such curve was filed as active; the % refers to the signal ratio)
# How it was run: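 HEK293 UAS-bla reporter line, 1% charcoal/dextran FBS; titration, 16 h, 37 C; CCF4 loading 2 h RT; fluorescence 460/530 nm. Normalized to rosiglitazone 2 uM = 100%, DMSO = 0%.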
# Chain of Peroxisome proliferator-activated receptor delta (Homo sapiens) (Q03181 whole entry, looked up): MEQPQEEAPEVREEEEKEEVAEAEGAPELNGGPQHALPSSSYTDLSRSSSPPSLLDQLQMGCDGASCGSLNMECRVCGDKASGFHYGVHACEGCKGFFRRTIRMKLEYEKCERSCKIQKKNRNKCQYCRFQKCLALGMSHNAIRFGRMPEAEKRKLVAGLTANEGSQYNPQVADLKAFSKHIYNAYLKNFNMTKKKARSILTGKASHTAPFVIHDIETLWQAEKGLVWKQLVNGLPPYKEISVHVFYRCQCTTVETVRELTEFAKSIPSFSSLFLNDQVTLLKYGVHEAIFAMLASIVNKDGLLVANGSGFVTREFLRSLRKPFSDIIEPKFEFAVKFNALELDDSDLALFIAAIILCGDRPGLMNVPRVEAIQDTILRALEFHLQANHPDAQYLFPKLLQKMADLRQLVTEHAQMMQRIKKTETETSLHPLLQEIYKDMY
# Chain of Vitamin D3 receptor (Homo sapiens) (P11473 whole entry, looked up): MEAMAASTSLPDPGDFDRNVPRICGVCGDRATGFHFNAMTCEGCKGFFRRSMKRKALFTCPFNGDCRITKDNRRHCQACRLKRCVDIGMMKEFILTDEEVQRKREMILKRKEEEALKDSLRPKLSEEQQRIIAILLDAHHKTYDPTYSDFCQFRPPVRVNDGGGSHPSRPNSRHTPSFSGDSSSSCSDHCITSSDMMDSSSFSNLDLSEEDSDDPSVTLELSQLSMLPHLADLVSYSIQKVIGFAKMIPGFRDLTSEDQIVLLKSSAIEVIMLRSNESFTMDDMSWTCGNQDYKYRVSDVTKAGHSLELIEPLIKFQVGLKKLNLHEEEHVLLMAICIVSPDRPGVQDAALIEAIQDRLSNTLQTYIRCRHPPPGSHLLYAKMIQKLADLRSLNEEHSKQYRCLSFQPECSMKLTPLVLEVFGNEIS
# Chain of Peroxisome proliferator-activated receptor gamma (Homo sapiens) (P37231 whole entry, looked up): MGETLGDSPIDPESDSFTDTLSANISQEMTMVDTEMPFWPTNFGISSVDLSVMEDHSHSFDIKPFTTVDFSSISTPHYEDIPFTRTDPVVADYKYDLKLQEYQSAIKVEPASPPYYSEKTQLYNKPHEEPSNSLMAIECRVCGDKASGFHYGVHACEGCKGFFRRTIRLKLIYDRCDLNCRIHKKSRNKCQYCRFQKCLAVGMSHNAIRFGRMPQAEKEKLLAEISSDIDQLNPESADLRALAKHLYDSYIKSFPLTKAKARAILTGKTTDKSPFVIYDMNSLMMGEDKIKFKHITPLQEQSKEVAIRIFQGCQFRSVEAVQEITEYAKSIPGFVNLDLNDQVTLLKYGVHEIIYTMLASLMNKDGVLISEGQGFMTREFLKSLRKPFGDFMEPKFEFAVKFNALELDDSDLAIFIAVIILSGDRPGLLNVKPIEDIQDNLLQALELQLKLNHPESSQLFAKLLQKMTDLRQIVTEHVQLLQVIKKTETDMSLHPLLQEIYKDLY
# Chain of Thyroid hormone receptor beta (Homo sapiens) (P10828 whole entry, looked up): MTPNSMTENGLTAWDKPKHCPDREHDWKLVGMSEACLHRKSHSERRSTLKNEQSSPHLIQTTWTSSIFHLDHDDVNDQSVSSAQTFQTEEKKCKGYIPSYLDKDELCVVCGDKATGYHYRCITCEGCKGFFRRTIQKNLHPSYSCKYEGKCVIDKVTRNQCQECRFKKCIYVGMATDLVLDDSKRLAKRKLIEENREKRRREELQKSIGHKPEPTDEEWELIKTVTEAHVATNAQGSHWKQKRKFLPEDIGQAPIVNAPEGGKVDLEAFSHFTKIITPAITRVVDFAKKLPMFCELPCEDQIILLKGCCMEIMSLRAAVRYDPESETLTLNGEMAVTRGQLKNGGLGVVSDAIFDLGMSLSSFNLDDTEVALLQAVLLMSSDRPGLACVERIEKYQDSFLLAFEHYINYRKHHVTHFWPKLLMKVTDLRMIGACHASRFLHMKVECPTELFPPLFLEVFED
# Chain of Peroxisome proliferator-activated receptor alpha (Homo sapiens) (Q07869 whole entry, looked up, the tested form may be a part): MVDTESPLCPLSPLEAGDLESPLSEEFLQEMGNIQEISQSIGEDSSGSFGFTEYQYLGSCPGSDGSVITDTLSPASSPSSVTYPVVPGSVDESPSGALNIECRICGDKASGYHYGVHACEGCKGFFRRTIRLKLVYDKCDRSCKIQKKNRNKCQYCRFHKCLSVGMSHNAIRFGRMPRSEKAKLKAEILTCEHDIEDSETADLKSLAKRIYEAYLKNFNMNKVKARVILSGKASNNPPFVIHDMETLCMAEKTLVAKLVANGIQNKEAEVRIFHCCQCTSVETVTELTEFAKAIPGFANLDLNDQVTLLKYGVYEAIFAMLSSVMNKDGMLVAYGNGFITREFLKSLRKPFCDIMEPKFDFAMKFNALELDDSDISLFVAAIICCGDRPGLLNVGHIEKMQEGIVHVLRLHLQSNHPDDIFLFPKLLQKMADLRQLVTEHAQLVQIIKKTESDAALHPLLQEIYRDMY
# Chain of Retinoic acid receptor RXR-alpha (Homo sapiens) (P19793 whole entry, looked up): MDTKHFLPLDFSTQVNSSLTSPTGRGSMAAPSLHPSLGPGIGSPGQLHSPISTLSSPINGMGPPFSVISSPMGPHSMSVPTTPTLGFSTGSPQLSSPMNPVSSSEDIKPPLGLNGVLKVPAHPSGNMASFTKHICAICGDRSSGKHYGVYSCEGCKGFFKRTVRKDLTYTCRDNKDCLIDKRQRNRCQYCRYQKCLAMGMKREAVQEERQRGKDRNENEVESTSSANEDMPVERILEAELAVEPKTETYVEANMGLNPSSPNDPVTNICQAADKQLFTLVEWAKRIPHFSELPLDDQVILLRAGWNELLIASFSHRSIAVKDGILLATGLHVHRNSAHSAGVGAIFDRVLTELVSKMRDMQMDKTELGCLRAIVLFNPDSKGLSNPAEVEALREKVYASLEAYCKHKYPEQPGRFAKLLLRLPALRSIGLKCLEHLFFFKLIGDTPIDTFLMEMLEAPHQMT
# Chain of Cytochrome P450 3A4 (Homo sapiens) (P08684 whole entry, looked up): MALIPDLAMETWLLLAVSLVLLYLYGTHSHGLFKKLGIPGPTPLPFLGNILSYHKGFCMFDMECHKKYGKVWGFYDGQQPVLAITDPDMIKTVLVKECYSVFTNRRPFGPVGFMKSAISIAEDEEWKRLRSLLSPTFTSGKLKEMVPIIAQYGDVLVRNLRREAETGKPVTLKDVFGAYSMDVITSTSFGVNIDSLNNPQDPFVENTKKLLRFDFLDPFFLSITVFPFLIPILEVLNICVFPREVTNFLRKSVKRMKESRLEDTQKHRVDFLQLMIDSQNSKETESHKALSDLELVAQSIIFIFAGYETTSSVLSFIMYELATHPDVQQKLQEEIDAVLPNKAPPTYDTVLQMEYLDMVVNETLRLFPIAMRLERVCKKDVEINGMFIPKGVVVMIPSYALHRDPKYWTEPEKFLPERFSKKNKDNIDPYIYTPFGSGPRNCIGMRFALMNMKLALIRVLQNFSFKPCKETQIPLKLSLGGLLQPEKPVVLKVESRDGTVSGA
smiles,measurement,setting,value
COS(C)(=O)=O,outcome,[1],inactive
same,Potency,[2],42.2 µM (active)
Cc1ccccc1C,outcome,[1],inactive
same,Potency,[3],inactive
COc1ccc(N=[N+]([O-])c2ccc(OC)cc2)cc1,Potency,[4],25.1 µM (active)
same,outcome,[1],inactive
C=CCCCCCCCCCC,outcome,[1],inactive
Cc1c(N)cccc1N,Potency,[5],inactive
same,outcome,[1],inactive
same,Potency,[6],37.6 µM (active)
same,Potency,[7],37.6 µM (active)
CC(C1CC1)C(O)(Cn1cncn1)c1ccc(Cl)cc1 (stereo not given),outcome,[1],inactive
same,max response,[8],49.1%
same,Potency,[9],inactive
same,Potency,[10],inactive
same,outcome,[11],inactive
same,max response,[12],4.53%
same,Potency,[13],inactive
same,Potency,[14],inactive
same,max response,[15],-3.3%
same,max response,[16],-4.42% (inactive)
same,activation,[17],-2.39% (inactive)
same,activation,[18],-1.89% (inactive)
same,activation,[19],1.13% (inactive)
same,max response,[20],-1.34% (inactive)
same,Potency,[21],inactive
same,max response,[22],-0.0614% (inactive)
same,max response,[23],-14% (inactive)
same,Potency,[24],inactive
same,outcome,[25],inactive
Nc1ccccc1O,outcome,[1],inactive
same,Potency,[19],12.6 µM (active)
Oc1cc(Cl)cc(Cl)c1Cl,outcome,[1],inactive
same,Potency,[2],66.8 µM (active)
same,Potency,[6],42.2 µM (active)
same,Potency,[7],42.2 µM (active)
CC(C)C(C(=O)OC(C#N)c1cccc(Oc2ccccc2)c1)c1ccc(Cl)cc1 (stereo not given),outcome,[1],inactive
same,max response,[8],-0.258%
same,Potency,[9],inactive
same,Potency,[26],inactive
same,Potency,[14],inactive
same,activation,[17],0.961% (inactive)
same,activation,[19],2.62% (inactive)
same,max response,[20],0.669% (inactive)
same,Potency,[21],inactive
same,max response,[22],-14.8% (inactive)
same,max response,[23],-26.6% (inactive)
same,Potency,[24],inactive
C=CCCC,outcome,[1],inactive
same,Potency,[19],22.4 µM (active)
